Source: PubChem
A selection: hits, their analogues and other compounds. The true share with any hit is near 0.38%.
Rac1 wt modul – wildtype Rac1 GTP binding modulators, primary screen, biochemical, GST-Rac1 beads, flow cytometry, multiplex; fluorescent GTP binding; actives lie on both sides; 0 = cold GTP competed, 100 = untreated; GTP binding activity (% of control), % at 10 µM; 190,000 compounds, 0.27% hits; AID 757, 2007;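 active = GTP binding activity at least 20 points away from the 100% control level, either lower or higher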
Rab2A wt mod – modulators of GTP binding to Rab2A wildtype, primary screen, biochemical, dog, bead-based flow cytometry, multiplex | GST-Rab2 wt beads, Bodipy-GTP binding | GTP binding activity, % at 10 µM | 190,000 compounds, 0.19% hits | AID 760, 2007;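 active = GTP binding activity at least 20 points away from 100%, either lowered or raised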;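 note: 0% = beads with excess unlabeled GTP and 100% = no-compound control corrected for plate trend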
HRas wt GTP bind – modulators of GTP binding to HRas wildtype, primary screen, biochemical, bead-based flow cytometry, multiplex | GTPase HRas (Homo sapiens), P01112 | GST-Ras wt beads, Bodipy-FL-GTP binding; actives lie on both sides | GTP binding activity, % at 10 µM | 190,000 compounds, 0.14% hits;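 active = GTP binding activity at least 20% away from the 100% baseline, either lowered as inhibitor or raised as activator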;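 note: 0% = unlabeled GTP competition control and 100% = no-compound control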
Target sequence (P01112 whole entry, looked up): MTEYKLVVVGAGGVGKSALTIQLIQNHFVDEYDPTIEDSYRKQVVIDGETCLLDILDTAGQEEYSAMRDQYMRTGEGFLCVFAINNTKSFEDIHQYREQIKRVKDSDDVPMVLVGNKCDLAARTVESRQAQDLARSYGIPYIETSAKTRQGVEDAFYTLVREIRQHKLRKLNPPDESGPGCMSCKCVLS
Rac1 act GTP bind – GTP binding modulators of activated mutant Rac1, primary screen, biochemical, bead-based flow cytometry, multiplex, fluorescent GTP. Ras-related C3 botulinum toxin substrate 1 (Homo sapiens), P63000. AID 764, 2007. percent activity (GTP binding), % at 10 µM. GST-Rac1 activated beads; actives lie on both sides; 100% means binding = to untreated wells. 190,000 compounds, 0.11% hits;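 active = GTP binding at least 20 percentage points away from the 100% baseline, in either direction, so actives lie on both sides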
Cdc42 wt GTP – modulators of GTP binding to wildtype Cdc42, primary screen, biochemical, multiplex bead flow cytometry, Bodipy-GTP; Cell division control protein 42 homolog (Homo sapiens), P60953; GST-Cdc42 beads; actives lie on both sides; percent activity (GTP binding), % at 10 µM; 190,000 compounds, 0.2% hits; AID 761, 2007;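 active = percent activity GTP binding at least 20 points away from the 100% baseline, either down as inhibitor or up as activator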;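 note: median bead fluorescence of bound Bodipy-FL-GTP at 100 nM; 0% = excess unlabeled GTP control and 100% = no compound control; below 100% means less GTP binding so inhibitor and above means activator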
Target sequence (P60953 whole entry, looked up): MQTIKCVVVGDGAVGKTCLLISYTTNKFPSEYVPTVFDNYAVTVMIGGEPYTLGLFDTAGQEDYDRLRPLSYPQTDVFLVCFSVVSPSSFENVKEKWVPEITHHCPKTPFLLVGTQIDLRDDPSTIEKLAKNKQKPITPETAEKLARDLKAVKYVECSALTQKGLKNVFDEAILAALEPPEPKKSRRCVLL
Rab7 wt modul – modulators of GTP binding to Rab7, primary screen, biochemical, wildtype, multiplex bead flow cytometry; 190,000 compounds, 0.055% hits; GTP binding activity (percent of control), % at 10 µM; GST-Rab7 beads, fluorescent GTP binding; actives lie on both sides; untreated = 100%, excess cold GTP = 0%; AID 758, 2007;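 active = fluorescent GTP binding to Rab7 beads changed by at least 20 points from the 100% baseline, either direction, mostly lower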;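 note: median green fluorescence of bound Bodipy-FL-GTP per Rab7 bead population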
The depositor's hits bear a star; [ ] = remark or other dose.

SMILES	Rac1 wt modul	Rab2A wt mod	HRas wt GTP bind	Rac1 act GTP bind	Cdc42 wt GTP	Rab7 wt modul
O=C(O)CCSc1nc2ccccc2s1	100	98	97	95	99	95
CNC(=S)N=Nc1c(O)[nH]c2ccccc12	69*	72*	79*	84	80	85
C/C(=N\Nc1ccc(S(N)(=O)=O)cc1[N+](=O)[O-])c1ccc2c(c1)OCO2	76*	85	89	88	84	97
COc1ccc(-c2cc(C(=O)O)no2)cc1	93	94	93	89	90	96
O=C(O)C1CSC(c2coc3ccccc3c2=O)N1 (stereo not drawn)	97	92	97	97	96	101
O=C(CNC(=O)Cc1ccccc1)N=Nc1c(O)n(Cc2ccc3c(c2)OCO3)c2ccccc12	78*	78*	84	88	90	90
OC(CNCCC1C=Nc2ccccc21)Cn1c2ccc(Cl)cc2c2cc(Cl)ccc21 (stereo not drawn)	144*[activator]	113	114	108	115	112
COc1cc(/C=C2\SC(=Nc3ccc(O)cc3)NC2=O)cc(OC)c1O	72*	83	84	86	79*	96
CCOc1ccc(OCC)c(NC(=O)CCSCCc2ccccn2)c1	101	101	99	98	97	103
Cc1ccc(CS(=O)(=O)c2ccccc2-c2nnc(-c3ccc(Cl)cc3)o2)cc1	93	86	80	90	93	77*
COc1ccc2nc(SCC(=O)Nc3ccc4c(c3)OCCO4)[nH]c2c1	101	98	101	99	101	100
N#C/C(=C\c1ccncc1)c1nc2ccccc2[nH]1	31*	42*	43*	35*	41*	26*
COCCNC(=S)Nc1cc(OC)c(OC)cc1C#N	57*	59*	67*	80	60*	86
O=C(CSc1nnc(-c2cccs2)o1)c1cccs1	96	96	98	95	97	97
O=C(Nc1nc2ccccc2[nH]1)c1ccc(F)cc1	103	101	101	103	103	97
COc1ccc(-c2cc(-c3ccc(O)cc3)nc(N)c2C#N)cc1OC	69*	79*	81	85	81	83
COc1cccc(/C=C/C(=O)Nc2ccccc2N2CCOCC2)c1	48*	51*	53*	50*	54*	23*
CNC(=O)COC(=O)c1cc2c(C)nn(-c3ccc(F)cc3)c2s1	107	101	104	102	104	102
Cc1nn(-c2ccc(F)cc2)c(Cl)c1/C=C(\CCC(=O)O)c1nc2ccccc2s1	72*	76*	80	65*	68*	79*
O=C(OCc1nnc(-c2ccccc2)o1)c1ccc(Cl)cc1	91	91	92	91	93	92
Cc1ccc(-n2c(C)nn(Cc3ccc([N+](=O)[O-])cc3)c2=O)cc1	99	98	101	95	94	103
O=S(=O)(Cc1ccccc1)N1CCc2ccccc21	102	37*	95	96	94	98
CCC(C)(C)NC(=O)c1ccc2c(c1)N(CC(=O)OC)C(=O)C(C)(C)O2	120*[activator]	103	103	101	107	100
CN1CCN(CCC(=O)N2c3ccccc3Sc3ccc(Cl)cc32)CC1	102	98	100	97	104	98
COc1cc(/C=N/Nc2nc(C)nc3c2cnn3-c2ccccc2)ccc1O	70*	79*	83	85	77*	95
SMILES	Rac1 wt modul	Rab2A wt mod	HRas wt GTP bind	Rac1 act GTP bind	Cdc42 wt GTP	Rab7 wt modul
S=c1[nH]nc(-c2ccco2)n1-c1ccc(Cl)cc1	82	82	81	78*	82	82
O=C(NC1CCCCCC1)c1cc(=O)[nH]c2ccc(S(=O)(=O)N3CCOCC3)cc12	98	94	96	100	97	92
CCOC(=O)Oc1ccc2oc(C)c(C(=O)OCCOC)c2c1	100	99	99	97	98	99
O=c1[nH]n(Cc2ccccc2)c(=O)c2ccccc12	101	99	97	98	98	96
COc1cc(/C=C(/C#N)c2nc3ccccc3[nH]2)ccc1OCc1ccc(C(=O)O)o1	85	77*	78*	87	78*	94
COc1ccc2oc(-c3ccc(C)c(NC(=O)c4ccc(N5CCOCC5)c([N+](=O)[O-])c4)c3)nc2c1	106	104	106	103	108	99
Cc1ccc(/C=C2\SC(=S)N(CC(=O)Nc3cccnc3)C2=O)cc1	93	94	94	92	92	90
Cc1c(NC(=O)CCN2C(=O)c3ccccc3C2=O)c(=O)n(-c2ccccc2)n1C	78*	88	86	84	81	95
O=C(O)CC/C(=C\c1ccccc1[N+](=O)[O-])c1nc2ccccc2s1	81	76*	80	74*	73*	90
COCCNc1nc(=S)[nH]c2cc(OC)c(OC)cc12	71*	69*	71*	83	68*	79*
COc1ccc2nc(C)cc(SCC(=O)N/N=C/c3ccc(O)c(O)c3)c2c1	79*	68*	72*	82	69*	91
N#C/C(=C\c1ccco1)c1nc2ccccc2s1	100	99	100	99	98	96
CCCOC(=O)c1c(NC(=O)CCC(=O)O)sc2c1CCCCC2	92	76*	83	80	81	91
O=C(Nc1nc(-c2ccc(S(=O)(=O)N3CCCC3)cc2)cs1)c1cccs1	87	70*	71*	84	71*	90
COc1ccc(C(=O)Nc2cc(Cl)ccc2OC(=O)c2ccc(OC)cc2)cc1	96	96	98	96	96	97
O=C(CCCSc1nc2ccccc2c(=O)[nH]1)c1ccc(F)cc1	91	95	95	91	93	92
